Hit rate of the full screen: of about 16,000 compounds, about 5,800 (36%) were called active. Roughly 23% stayed inconclusive and do not appear here. The call rests on the fitted dose curve; in most records, active means well fitted curve in the direction sought with a large enough effect; inconclusive means small, poorly fitted or top-dose-only effect, or effect the other way; inactive means no such curve, though single readings can be large or run the other way. The list shows a part of the results.
What follows are compounds tested against Cytochrome P450 2C19 (Homo sapiens) (UniProt P33261) (assay: Cytochrome panel assay with activity outcomes). Settings: recombinant CYP, pro-luciferin dealkylation, luminescence, p450-cyp2c19; series mostly up to 57.1 µM; activity, negative = inhibition: at the top concentration.
Cytochrome P450 2C19 (Homo sapiens), sequence (P33261 whole entry, looked up): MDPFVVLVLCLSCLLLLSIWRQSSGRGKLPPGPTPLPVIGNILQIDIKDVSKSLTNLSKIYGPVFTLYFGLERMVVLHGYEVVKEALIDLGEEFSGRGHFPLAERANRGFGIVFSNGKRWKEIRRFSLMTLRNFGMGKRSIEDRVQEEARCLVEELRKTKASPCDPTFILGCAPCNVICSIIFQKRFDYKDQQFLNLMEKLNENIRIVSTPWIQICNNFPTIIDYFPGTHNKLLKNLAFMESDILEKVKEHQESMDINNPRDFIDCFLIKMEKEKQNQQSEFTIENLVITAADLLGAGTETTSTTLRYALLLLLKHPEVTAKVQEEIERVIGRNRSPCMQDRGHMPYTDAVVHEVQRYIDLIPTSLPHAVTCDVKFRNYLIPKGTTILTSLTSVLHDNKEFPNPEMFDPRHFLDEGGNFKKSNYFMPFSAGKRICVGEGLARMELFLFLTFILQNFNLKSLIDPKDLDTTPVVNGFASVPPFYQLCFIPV
On the % scale 0 is the no-effect control and ±100 the full control effect.

activity, negative = inhibition, inactive:
CN(C)C(=O)c1ccc(-c2ccc3ncnc(Nc4ccccc4)c3c2)cc1 32.7%
CC(=O)O[C@]1(C(C)=O)CC[C@@H]2[C@@H]3C=C(C)C4=CC(=O)CC[C@@]4(C)[C@H]3CC[C@]21C -8.41% [at 25.6 µM]
CC[C@@H]1OC(=O)[C@H](C)[C@H](O[C@@H]2C[C@](C)(OC)[C@H](O)[C@H](C)O2)[C@H](C)[C@H](O[C@@H]2O[C@@H](C)C[C@@H](N(C)C)[C@@H]2O)[C@](C)(O)C[C@H](C)C(=NOCOCCOC)[C@H](C)[C@H](O)[C@]1(C)O -2.54% [at 25.6 µM]
Cc1ccc(OC(=O)c2cccc(C(=O)Oc3ccc(C)cn3)n2)nc1 -1.57%
CCOC(=O)N/N=C1/C[C@@H](O)[C@@H](O)[C@@H]2[C@@H]3C(=O)N([C@@H](C)c4ccccc4)C(=O)[C@H]3CC[C@@H]12 -0.98% [at 11.4 µM]
C#CCCCC(=O)Nc1ccccc1 -21.6%
COc1cccc(/C(O)=C2/C(=O)C(=O)N(c3ccccn3)C2c2ccc(OC)c(OC)c2)c1 (stereo unspecified) 1.45%
CN(C)C(=O)c1ccc(-c2cncnc2Nc2ccccc2)cc1 -27.6%
CCCc1nnc(SCC(=O)O)n1/N=C/c1ccc2c(c1)OCO2 -17.5%
O=C(Nc1cccc(F)c1)N1CCCC2(CCN(C(=O)c3cc(C(F)(F)F)cc(C(F)(F)F)c3)CC2)C1 -20.2%
COCCn1c(=O)c(C)nc2cnc(N(C)C)nc21 -29.1%
Cc1nc2ccc(S(=O)(=O)NC(CC(C)C)C(=O)O)cc2s1 (stereo unspecified) -7.8%
Cc1nc2cnc(Nc3ccccc3)nc2n(CCc2ccccc2)c1=O -11.4%
O=c1[nH][nH]c(C(F)(F)F)c1C=Nc1ccccc1 -9.86%
Nc1nc(N)c(CCCCc2ccccc2)c(N)n1 -22.9% [at 11.4 µM]
COCCNc1cc(-c2c(C)noc2C)ncn1 -0.798%
CN1C(=O)c2ccccc2C(C(=O)O)C1c1cn(C)c2ccccc12 (stereo unspecified) -28.2%
CN(C)CCn1c(C(=O)O)cc2ccccc21 31.4%
CN(C)c1ncc2nc(-c3ccc(F)cc3)c(=O)n(Cc3ccc(F)cc3)c2n1 15.8%
COc1ccc(-n2c(=O)c(-c3ccccc3)nc3cnc(N4CCNCC4)nc32)cc1 -16.4%
C/C(CCN1CCCCc2nc(C)c(C)cc21)=N\OC[C@@H](O)COCc1ccco1 11% [at 11.4 µM]
Cn1c(=O)c(-c2ccc(F)cc2)nc2cnc(N3CCOCC3)nc21 -19.9%
COc1ccc(C(=O)N2CCC3(CC2)CN(Cc2ccc(C#N)cc2)C3)cc1 -27.6%
CC(C)NC(=O)N1CC[C@@]2(CCCN(C(=O)c3cccn3C)C2)C1 23%
NCCS -17%
CN(C)C(=O)c1ccc(-c2nc(NC3CCNCC3)c3ccccc3n2)cc1 26.9%
CN1CCN(CCCNC(=O)c2ccc(CSCc3cccc(Cl)c3)o2)CC1 -20.9%
CCOC(=O)c1[nH]c2cc(OC)c(OC)cc2c1NC(=O)c1nonc1C -17.1%
CCN1CCN(C(=O)N[C@H](C(=O)N[C@@H]2C(=O)N3[C@@H]2SC(C)(C)[C@@H]3C(=O)O)c2ccccc2)C(=O)C1=O 34.8% [at 25.6 µM]
O=C(c1cc(C(F)(F)F)cc(C(F)(F)F)c1)N1CCC2(CC1)CCN(c1ccccn1)CC2 -32.3%
Cc1ccc(-c2ccc(=O)n(CC(=O)NCCN(C)C)n2)cc1 -0.291%
O=C(CSC1=NCCN1)Nc1ccccc1 -1.95% [at 11.4 µM]
COc1cccc(CNC(=O)CCNC(=O)Cn2ccc3ccccc3c2=O)c1 1.62%
Cc1cnc(CNc2ncnc3ccc(-c4ccoc4)cc23)cn1 -4.33%

AC50, active:
S=C(NCc1ccco1)N1CCN(C(c2ccccc2)c2ccccc2)CC1 7.08 µM
CCCCC(C=O)NC(=O)C(CC(C)C)NC(=O)OCc1ccccc1 (stereo unspecified) 10 µM
C/C(CCC(=O)OC[C@@H]1O[C@H](C#Cc2ccccc2)C=C[C@@H]1Oc1ccc(C)cc1)=N/O[C@@H](C)CN1CCCc2nc(C)c(C)cc21 3.16 µM
Cn1c(-c2ccc(F)cc2)cnc1NCc1cccc(F)c1 6.31 µM
N#Cc1c(N2CCN(C(=O)c3ccccc3Cl)CC2)nc(-c2ccccc2)c2c1CCCC2 3.98 µM
CCCCNC(=O)Cc1coc2ccc3ccccc3c12 3.16 µM
Cc1nc2c(n1C1CCCCC1)C(=O)c1ccccc1C2=O 2.82 µM
O=C1CN=C(Nc2ccc(Cl)cc2)N1c1ccccc1 11.2 µM
CCOC(=O)c1sc(NC(=O)CSc2n[nH]c(-c3ccc(Cl)cc3Cl)n2)c(C#N)c1C 2.24 µM
Cc1cc(O)c(-c2cc(O)c(C)cc2O)cc1O 0.794 µM
Cc1cc(C)cc(-n2nnnc2SCC(=O)Nc2nc(-c3ccc(Cl)cc3)cs2)c1 3.55 µM
Cc1ccccc1CSc1nsc(N)n1 11.2 µM
COc1cccc(-c2[nH]nc3c2C(c2ccc(C)o2)C(C#N)=C(N)O3)c1 (stereo unspecified) 1.78 µM
COc1ccc(NC(=O)CSc2ccc3c4c(cccc24)C(=O)c2ccccc2-3)cc1 0.708 µM
CCCc1cc(C(=O)Cc2nc3ccccc3s2)c(O)cc1O 0.126 µM
C/C(CCC(=O)OC[C@@H]1O[C@H](C#Cc2ccccc2)C=C[C@@H]1Oc1ccc(C)cc1)=N/O[C@@H](C)c1cn([C@H](CO)Cc2ccccc2)nn1 3.98 µM
Cc1ccc(C(=O)COC(=O)CNC(=O)C(c2ccccc2)c2ccccc2)cc1[N+](=O)[O-] 5.01 µM
Cc1cc([N+](=O)[O-])ccc1NCc1ccccc1 2 µM
O=C(N/N=C/c1ccc2c(c1)OCO2)/C(=C/c1ccc2c(c1)OCO2)NC(=O)c1ccccc1 14.1 µM
COc1ccc(C(C(=O)NC2CCCC2)N(Cc2ccc(F)cc2)C(=O)c2ccn[nH]2)cc1OC (stereo unspecified) 10 µM
CN(C(=S)NC(=O)c1ccccc1Br)C1CCCCC1 7.94 µM
COC(=O)c1ccc(-n2cncn2)c(F)c1 7.08 µM
O=C(C1CCN(S(=O)(=O)c2cccc3nsnc23)CC1)N1CCc2ccccc21 14.1 µM
CCOC(=O)C1C(=O)C=C(/C=C/c2ccccc2)CC1c1ccc(Cl)cc1 (stereo unspecified) 8.91 µM
Cc1ccc(S(=O)(=O)NCC(=O)N(CC(=O)NCc2ccco2)Cc2cccs2)cc1 14.1 µM
O=C(NNc1nc2ccccc2s1)c1ccccc1F 11.2 µM
C[C@@H](C(=O)NCCF)[C@H]1C[C@]1(C)[C@H](NC(=O)OCc1ccccc1)c1ccccc1 1.26 µM

Source: PubChem BioAssay AID1851 (National Center for Advancing Translational Sciences (NCATS), 2009)
